Screening data: PubChem, Broad Institute
Rows were chosen to be rich in hits. Some 6.7% of all compounds tested hit in one or more screens of this group.
T cruzi growth-1: T. cruzi proliferation inhibition | hit rate 5.9% among 77,000 | T. cruzi beta-gal in NIH3T3, GalScreen luminescence, 90 h | AID 624255 | inhibition, % at 8.34 µM;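 active = mean inhibition above about 93%, with at least 55% of replicates each passing it, limit read from the data, passing the limit was not always enough; inconclusive = only one of those two conditions holds; inactive = neither condition holds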
C diff growth: blocks growth of Clostridium difficile; hit rate 0.25% among 86,000; growth activity, negative = inhibition, % at 16 µg/mL (by protocol); Clostridium difficile clinical isolate growth, OD600, 24 h; active compounds read low; AID 1259249;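 active = mean growth activity at or below -80% and every replicate also at or below -80%; inconclusive = mean at or below -80% but some replicate above -80%; inactive = mean growth activity above -80%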;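 note: 0% = DMSO wells and -100% = levofloxacin 16 µg/mL wells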
Pf Dd2 growth: P. falciparum Dd2 growth inhibition; hit rate 2.3% among 94,000; activity change, % at 10 µM; SYBR Green, 72 h; active compounds read low; in the data active = activity change below about -80%; inconclusive = no clear call, values can overlap the other calls
T cruzi growth-2: inhibitors of T. cruzi proliferation. T. cruzi beta-gal in NIH3T3, GalScreen luminescence, 90 h. inhibition, % at 8.35 µM. shares compounds with T cruzi growth-1. hit rate 72% among 5,600;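 active = mean replicate inhibition above about 95% and at least 55% of replicates individually reaching it, limit read from the data; inconclusive = only one of the two criteria is met; inactive = neither criterion is met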
T cruzi growth-3: blocks T. cruzi growth in NIH3T3 host cells; AID 651740; inhibition, % at 2.09 µM; T. cruzi beta-gal in NIH3T3, GalScreen luminescence, 90 h; shares compounds with T cruzi growth-1; hit rate 21% among 5,600;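 active = mean inhibition above about 95%, with at least 55% of replicates also reaching it, limit read from the data; inconclusive = meets just one of the two conditions; inactive = meets neither condition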;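 note: plate controls were neutral control median for no effect and positive control median for full effect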
NIH3T3 tox: NIH/3T3 (mouse) viability loss; NIH/3T3 viability, CellTiter-Glo ATP luminescence, 90 h; hit rate 14% among 5,600; shares compounds with T cruzi growth-1; cytotoxicity (signal decrease), % at 8.35 µM;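 active = mean signal decrease across replicates above about 35% based on untreated-well scatter, with enough replicates individually passing, limit read from the data; inconclusive = no rule stated though some were filed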;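 note: 0% = median of neutral control wells and 100% = median of positive control wells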
NIH3T3 tox 2: NIH/3T3 (mouse) viability loss; inhibition, % at 24.9 µM; hit rate 56% among 5,600; AID 651744; shares compounds with T cruzi growth-1; NIH/3T3 viability, CellTiter-Glo ATP luminescence, 90 h;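 active = mean loss of cell viability signal at or above a set limit, and enough replicates individually reaching it; inconclusive = meets only the mean limit or only the replicate share; inactive = meets neither condition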;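 note: 0% = median of neutral control wells and 100% = median of positive control wells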
Numbers without * were called inactive; ? = inconclusive; . = no result given.

SMILES | T cruzi growth-1 | C diff growth | Pf Dd2 growth | T cruzi growth-2 | T cruzi growth-3 | NIH3T3 tox | NIH3T3 tox 2
COc1cccc(NC(=O)N2C[C@H](O)COC[C@H]3O[C@@H](CC(=O)NCc4ccccc4F)CC[C@@H]32)c1 | . | 2.6 | 3.3 | . | . | . | .
COc1cccc(-c2ccc3c(c2)O[C@H](CN(C)C(=O)C2CC2)[C@@H](C)CN([C@@H](C)CO)S3(=O)=O)c1 | 81.1 | . | -33.2 | . | . | . | .
C[C@@H]1CN([C@@H](C)CO)C(=O)c2cc(NC(=O)c3ccccc3)ccc2O[C@@H](C)CCCCO[C@@H]1CN(C)Cc1ccncc1 | 114.0* | -8.0 | -77.1 | 99.8* | 29.2 | -14.0 | 13.5
CCC(=O)Nc1ccc2c(c1)OC[C@H](C)N(CC1CC1)C[C@H](C)[C@@H](OC)CN(C)C2=O | . | 1.8 | -7.0 | . | . | . | .
COCC#Cc1ccc2c(c1)O[C@@H](CN(C)Cc1cccnc1)[C@H](C)CN([C@H](C)CO)S2(=O)=O | 51.5 | -2.1 | -25.6 | . | . | . | .
O=S(=O)(c1cccs1)N1CCCCN2[C@H](CO)[C@H](c3ccc(C4=CCCCC4)cc3)[C@H]2C1 | 104.9* | 49.1 | -49.9 | 107.2* | 56.2 | 30.4 | 104.4*
Cc1ccc(-c2ccc3c(c2)O[C@H](CN(C)Cc2ccc(F)cc2)[C@H](C)CN([C@@H](C)CO)S3(=O)=O)cc1 | 97.1* | 4.8 | -24.7 | 106.4* | ? | 18.6 | 68.7*
COc1ccc(S(=O)(=O)N(C)C[C@@H]2OCCCC[C@@H](C)Oc3ccc(NS(=O)(=O)c4ccc(Cl)cc4)cc3C(=O)N([C@@H](C)CO)C[C@H]2C)cc1 | . | -1.4 | -40.9 | . | . | . | .
COc1ccc(NC(=O)N2CCCCN3[C@H](CO)[C@@H](c4ccc(C#Cc5ccccc5)cc4)[C@H]3C2)cc1 | 107.0* | 2.2 | -7.8 | 96.0* | 104.1* | 90.9* | 103.7*
C[C@@H]1CN([C@H](C)CO)S(=O)(=O)c2ccc(C3=CCCCC3)cc2O[C@H]1CN(C)C(=O)c1ccc(F)cc1 | 109.0 | 0.5 | -62.8 | . | . | . | .
COc1cccc(S(=O)(=O)Nc2ccc3c(c2)[C@H]2C[C@@H](CC(=O)NCc4ccccc4F)O[C@@H](CO)[C@H]2O3)c1 | -54.4 | 5.0 | -18.4 | . | . | . | .
C[C@@H]1CCCCO[C@@H](CN(C)Cc2ccc3c(c2)OCO3)[C@@H](C)CN([C@@H](C)CO)C(=O)c2cc(NC(=O)Cc3ccccc3)ccc2O1 | 103.0 | 5.7 | -54.9 | . | . | . | .
CCCNC(=O)C[C@@H]1CC[C@@H]2[C@@H](COc3ccc(NC(=O)c4cccc(C(F)(F)F)c4)cc3C(=O)N2C)O1 | -21.8 | 4.9 | 6.5 | . | . | . | .
CC=Cc1ccc2n(c1=O)C[C@H]1[C@H](CO)[C@@H](C(=O)N3CCc4ccccc4C3)[C@@H]2N1CCC (mixture of isomers) | 102.9* | -0.7 | -8.4 | 77.4 | 5.7 | -19.8 | 12.3
O=C(C1CC1)N1CC[C@@H]2[C@@H](CO)Nc3ccc(-c4cccc(F)c4)cc3[C@@H]21 | 109.2* | -21.6 | -5.2 | 100.8* | 83.1 | -0.8 | 26.4*
C[C@@H]1CN([C@@H](C)CO)S(=O)(=O)c2ccc(C3=CCCCC3)cc2O[C@H]1CN(C)C(=O)c1ccc(F)cc1 | ? | 4.7 | -48.0 | 102.1* | 50.8 | 53.9* | 25.7*
C[C@H]1CCCCO[C@@H](CN(C)Cc2ccc(Cl)c(Cl)c2)[C@@H](C)CN([C@@H](C)CO)C(=O)c2cc(NC(=O)Nc3ccc(C(F)(F)F)cc3)ccc2O1 | 69.6 | 5.3 | -78.4 | . | . | . | .
CO[C@H]1CN(C)C(=O)c2cc(NC(=O)C3CC3)ccc2OC[C@@H](C)N(C(=O)c2ccccc2F)C[C@H]1C | -7.5 | 1.8 | -6.3 | . | . | . | .
Cc1ccc(-c2ccc3c(c2)O[C@@H](CN(C)Cc2ccc(F)cc2)[C@H](C)CN([C@@H](C)CO)S3(=O)=O)cc1 | ? | 13.4 | -62.4 | 96.3* | 103.2* | 63.5* | 104.9*
COc1ccc(CN2CC3(CCN(C(=O)C4CCOCC4)CC3)c3c(n(C)c4cc(OC)ccc34)[C@@H]2CO)cc1 | . | 5.3 | -38.4 | . | . | . | .
O=C(NCC[C@@H]1CC[C@H](NC(=O)C2CCC2)[C@@H](CO)O1)c1cc(Cl)cc(Cl)c1 | . | -5.3 | 35.5 | . | . | . | .
C[C@H](CO)N1C[C@H](C)[C@H](CN(C)Cc2ccc3c(c2)OCO3)OCCCC[C@H](C)Oc2ccc(NC(=O)Nc3ccc4c(c3)OCO4)cc2C1=O | . | . | -3.1 | . | . | . | .
COc1ccc(S(=O)(=O)N(C)C[C@@H]2OCCCC[C@@H](C)Oc3ccc(NS(C)(=O)=O)cc3C(=O)N([C@@H](C)CO)C[C@@H]2C)cc1 | -66.4 | 8.0 | -19.3 | . | . | . | .
COc1cccc(-c2ccc3c(c2)[C@@H]2[C@@H](CCN2C(=O)Cc2ccccc2)[C@@H](CO)N3)c1 | 16.7 | -27.7 | 1.3 | . | . | . | .
